Assay outcomes as filed in PubChem BioAssay.
An excerpt weighted towards active compounds, which were near 7.4% of everything screened.
ELG1 genotox: inducers of genotoxicity in HEK293T ELG1-luciferase cells; HEK293T ELG1-luciferase reporter, luminescence, 16 h; Potency, µM (series often up to 46 µM), inactives show at the highest dose activity change, positive = activation, most hits filed as activators; 1.3% of 330,000 active; note: % of control where 0% means no effect; nearly all actives have a fitted effect of over 60% in size
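Screening used a luciferase reporter fused to human ELG1 in HEK293T cells. Luminescence was read on a CCD plate imager after 16 hr exposure and 30 min ONE-Glo incubation.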
NPC1 promoter act: activates the NPC1 promoter; Huh7 NPC1 promoter luciferase reporter, 24 h; Potency, µM (titrated, usually from 9.22 µM), inactives show at the highest dose activation, most hits filed as activators; 2.4% of 320,000 active; note: % of control where 0% means no effect; nearly all actives have a fitted effect of over 60% in size
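Cells: Huh7 expressing luciferase under the NPC1 promoter, 1500/well. Seeded 2 h, compound added, incubated 24 h at 37 °C. Luciferase reagent, 10 min ambient, then luminescence.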
FLuc modulator: inhibits or activates purified firefly luciferase, miR-21 counter-screen; P08659; purified FLuc, Km substrates, luminescence inhibition; Potency, µM (series often up to 57.5 µM), inactives show at the top dose activity change, negative = inhibition, actives largely listed as inhibitors; 6.9% of 360,000 active; AID 588342;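 note: plate controls were vehicle for no effect and reference inhibitor for full effect; nearly all actives have a fitted effect of over 55% in size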
Target sequence (P08659 whole entry, looked up): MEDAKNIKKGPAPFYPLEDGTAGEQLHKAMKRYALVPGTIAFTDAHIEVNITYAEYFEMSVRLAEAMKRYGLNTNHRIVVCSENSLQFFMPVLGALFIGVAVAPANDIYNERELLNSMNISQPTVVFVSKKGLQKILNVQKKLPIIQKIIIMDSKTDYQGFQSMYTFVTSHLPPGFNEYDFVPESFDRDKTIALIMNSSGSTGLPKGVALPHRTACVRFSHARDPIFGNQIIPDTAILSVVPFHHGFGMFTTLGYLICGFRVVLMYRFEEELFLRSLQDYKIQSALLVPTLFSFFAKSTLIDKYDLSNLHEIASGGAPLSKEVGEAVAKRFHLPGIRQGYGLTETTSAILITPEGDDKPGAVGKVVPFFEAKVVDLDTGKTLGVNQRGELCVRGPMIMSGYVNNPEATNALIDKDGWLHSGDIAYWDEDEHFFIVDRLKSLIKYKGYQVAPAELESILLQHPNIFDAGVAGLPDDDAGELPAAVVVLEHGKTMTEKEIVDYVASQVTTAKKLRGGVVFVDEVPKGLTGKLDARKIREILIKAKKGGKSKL
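Biochemical qHTS of compounds, final roughly 60 µM downward over six points, against 10 nM purified firefly luciferase using Km concentrations of substrates (10 uM D-luciferin, 10 uM ATP) in Tris acetate pH 7.5 buffer; luminescence output.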
SMN2 splice enh: SMN2 splice variant enhancement. HEK293 SMN2-luciferase splicing reporter, luminescence, 30-36 h. Potency, µM (titrated, usually from 46.1 µM), inactives show top-dose activity change, positive = activation, most hits filed as activators. 2.8% of 210,000 active. AID 1458; note: % of control where 0% means no effect; nearly all actives have a fitted effect of over 55% in size
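qHTS luciferase splicing reporter: luminescence rises when SMN2 exon 7 is included in transfected HEK293 cells. Compound exposure lasted 30-36 h at 37C, with 4.5 mM final sodium butyrate as control, followed by a ONE-Glo read.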
KinaseGlo FLuc: blocks Kinase-Glo luciferase, a counter-screen artifact; 0.28% of 200,000 active; Potency, µM (series often up to 38.3 µM), inactives show at the highest dose activity change, negative = inhibition, most hits filed as inhibitors; Kinase-Glo luciferase, ATP luminescence, 8 min; note: % is set by controls: 0 for no effect and ±100 for the full control effect; nearly all actives have a fitted effect of over 60% in size
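Inhibition of Kinase-Glo luciferase light generation was assessed at 10 uM ATP in pH 7.2 imidazole buffer, with luminescence measured after eight minutes at ambient temperature.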
Rab9 promoter act: activates the Rab9 promoter; Huh7 Rab9 promoter-luciferase reporter, luminescence, 24 h; Potency, µM (highest dose often 9.22 µM), for inactives: at the top dose activation, negative = inhibition, most hits filed as activators; 2.8% of 320,000 active; AID 485297; note: % of control where 0% means no effect; nearly all actives have a fitted effect of over 60% in size
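Quantitative HTS format; Huh7 Rab9-luciferase reporter cells (1500/well) receive compound 2 h post-plating, incubate 24 h at 37 °C, then get luciferase reagent for 10 min before luminescence reading.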
Active calls of the source: *; ? = inconclusive; . = not tested or not shown; [ ] = another dose, or the depositor's remark. Calls come from the whole dose curve; as a rule, active = well fitted curve in the direction sought with a large enough effect; inconclusive = small, poorly fitted or top-dose-only effect, or another doubt; inactive = no such curve, though single readings can be large; an effect the other way counts as inactive or inconclusive. Potency is the fitted concentration of half-maximal effect.

SMILES	ELG1 genotox	NPC1 promoter act	FLuc modulator	SMN2 splice enh	KinaseGlo FLuc	Rab9 promoter act
N#Cc1ccccc1OCC(=O)Nc1ccc2c(c1)OCCCO2	25.9%	2.24µM*	16.9µM*	.	.	3.16µM*
CC(C)(C)c1ccc(CNc2ccc([N+](=O)[O-])cn2)cc1	?	26.1%	12µM*	?	-0.7%	?
N/C(Cc1ccc(Cl)cc1Cl)=N\OC(=O)Cc1cccs1	12.0%	9.5%	5.36µM*	14.5%	-3.2%	-2.6%
O=C(O)CCNc1ccccc1C(=O)O	.	.	.	-6.5%[9.22 µM]	-0.3%[7.66 µM]	.
Cc1cc(C)cc(-n2ccnc(NCc3ccc(F)cc3)c2=O)c1	.	.	-0.8%	.	.	.
COc1cc(OC)cc(C(=O)Nc2cccc(-c3ccc(N4CCOCC4)nn3)c2)c1	?	?	1.51µM*	.	.	?
CCC(=O)N1CCc2cc(S(=O)(=O)N(C)c3cccc(C)c3)ccc21	.	.	-2.4%	8.1%	.	.
Cc1ccc(S(=O)(=O)Oc2ccccc2/C=N/Nc2ccc(C(=O)O)cc2)cc1	0.4%	0.0%	19µM*	.	.	16.0%
O=C(CC(=O)c1ccccc1)c1ccccc1	.	.	.	12.6µM*	-13.2%	.
CN(C)c1ccc(NC(=O)CN2C(=O)c3ccccc3Sc3ccc(C(=O)N4CCCC4)cc32)cc1	.	.	-4.0%	.	.	.
Cc1ccc(Nc2cc(-n3cccn3)ncn2)c(C)c1	7.31µM*	3.55µM*	10.7µM*	23.8%	1.4%	2.51µM*
CCOC(=O)c1ccc(NC(=O)Nc2cccc(OCc3cc(=O)n4ccc(C)cc4n3)c2)cc1	.	.	-8.6%	.	.	.
Cc1ccc(-c2csc(NC(=O)c3c(C)noc3C)n2)s1	1.4%	.	.	.	.	.
CC(=O)N1CCc2c(sc3c2c(=O)n(-c2ccccc2)c(=O)n3Cc2cccc(C(F)(F)F)c2)C1	.	.	-0.5%	21.2%	.	.
Cc1ccc(C)c(CN2C(=O)c3ccccc3S(=O)c3ccc(C(=O)N4CCN(c5ccccn5)CC4)cc32)c1 (stereo not given)	-13.8%	-5.1%	0.4%	4.47µM*	3.3%	0.8%
Cc1ccc(Cl)cc1N1CCN(C(=O)c2ccc3c(c2)N(Cc2ccccc2F)C(=O)c2ccccc2S3=O)CC1 (stereo not given)	.	.	-0.3%	-6.9%	.	.
Cn1cnc2cc(OC(=O)c3ccccc3)ccc21	3.6%	-1.9%	19µM*	19.6%	-3.1%	-6.7%
COc1ccc(CNC(=O)c2cnn(-c3ccccc3)c2-n2cccc2)cc1OC	.	.	-1.1%	.	.	.
COc1ccccc1C(=O)NCC(=O)NC(C)CCc1ccccc1 (stereo not given)	7.7%	2.0%	3.01µM*	.	.	-6.6%
Nc1nc(=O)c2[nH]cnc2n1O	.	.	.	-6.7%[9.22 µM]	-0.7%[7.66 µM]	.
COc1cccc(-c2nn(-c3ccc(C)cc3)cc2C(=O)NCC2CCCO2)c1 (stereo not given)	-5.1%	-1.2%	9.53µM*	.	.	13.0%
Cc1ccc(OC(C)C(=O)O)cc1C (stereo not given)	-1.7%	-2.0%	-4.1%	10.6%	0.2%	8.5%
COc1cccc(NC(=O)Cn2c(=O)n(CC(=O)NCCc3ccccc3)c(=O)c3sccc32)c1	.	.	3.1%	9.5%	.	.
Cc1ccc(C(=O)CC2(O)C(=O)N(Cc3ccccc3Cl)c3ccccc32)o1 (stereo not given)	1.7%	-4.5%	2.9%	?	-1.6%	-1.9%
O=c1c2c(nc3cc(-c4ccc(Br)cc4)[nH]n13)CCCC2	-2.7%	-3.3%	7.3%	.	-7.9%	-1.8%
SMILES	ELG1 genotox	NPC1 promoter act	FLuc modulator	SMN2 splice enh	KinaseGlo FLuc	Rab9 promoter act
COc1cccc(Cn2c(CNS(=O)(=O)c3ccc(C(C)(C)C)cc3)nc3cccnc32)c1	.	.	-11.7%	.	.	.
CCOC(=O)C1CCN(C(=O)c2cc3ccc(OC)cc3[nH]2)CC1	8.4%	?	-19.2%	.	.	?
O=C(NC1CCCCCC1)c1cccc(N2CCCC2=O)c1	?	3.55µM*	15.1µM*	7.08µM*	-8.3%	2.24µM*
Cc1cc(C)c(NC(=O)Cn2c(=O)n(Cc3ccco3)c(=O)c3ccc(C(=O)NC4CCCC4)cc32)c(C)c1	.	.	1.3%	?	.	.
CCCc1ccc(C(=O)NC(=O)c2ccccc2O)cc1	5.7%	?	0.601µM*	.	.	?
Cc1[nH]c2ccccc2c1/C=N/NC(=O)c1cccs1	?	5.6%	26.9µM*	?	3.1%	-1.4%
CCc1ccc(N2CCn3c2nc2c3c(=O)n(Cc3c(F)cccc3Cl)c(=O)n2C)cc1	.	.	-1.3%	.	.	.
CCn1c(NCc2ccc3c(c2)OCO3)nc2ccccc21	6.0%	17.3%	?	10.2%	-3.9%	4.1%
Cc1ccc(O)c(-c2cc3ccccc3[nH]2)c1	4.5%	20.9%	26.9µM*	12.1%	-0.1%	17.0%
C[C@@H](N)/C(N)=N/O	.	.	.	-10.0%[9.22 µM]	-1.8%[7.66 µM]	.
Cc1ccc(C(=O)O)cc1-c1ccc(C=C2C(=O)c3ccccc3C2=O)o1	-0.4%	-0.1%	16.9µM*	15.6%	-2.0%	-4.4%
O=C(Nc1ccccc1N1CCOCC1)c1ccc2ccccc2c1	-4.4%	8.0%	10.7µM*	.	.	3.3%
Cc1cc(C)n(CCc2nc3c4ccccc4nc(N4CCN(c5ccc(F)cc5)CC4)n3n2)n1	.	.	-0.9%	-13.7%	.	.
COc1cc(OC)cc(-c2nc3nc(C)c(CCC(=O)Nc4cc(C)cc(C)c4)c(C)n3n2)c1	.	.	3.0%	2.8%	.	.
CC(=O)/C=C/n1c(=S)oc2ccccc21	-11.3%	-36.2%	5.36µM*	-9.6%[1.84 µM]	-6.1%	-41.4%
Oc1cc(-c2ccncc2)cc2cccnc12	-8.0%	-35.0%	?	.	.	-35.0%
Cc1cc(/C=N/NC(=O)c2ccc(CN3CCOCC3)cc2)c(C)n1-c1ccccc1	?	0.9%	6.75µM*	-51.4%	-5.3%	-0.9%
COc1ccc(C(=O)Oc2ccc(C(=S)N3CCOCC3)cc2)cc1	0.2%	-3.1%	21.3µM*	.	-0.5%	-3.9%
CNS(=O)(=O)c1cc(-c2nnc(Nc3ccc(NC(C)=O)cc3)c3ccccc23)ccc1C	-4.6%	-0.3%	?	.	.	3.8%
Cc1cc(=O)oc2cc(NC(=O)c3ccccc3Cl)ccc12	14.6µM*	3.16µM*	10.7µM*	.	.	3.55µM*
COc1cccc(Nc2nnc(SCC(=O)Nc3sccc3C(N)=O)s2)c1	-22.3%	0.9%	10.7µM*	-17.7%	-1.0%	-1.5%
Oc1cc(-n2cccn2)c(O)cc1-n1cccn1	?	-0.5%	16.9µM*	.	.	-2.0%
c1ccc(CSc2nnc(Cc3ccccn3)o2)cc1	2.3%	?	?	-0.8%	-4.0%	?
O=C(/C=C/c1ccccc1)c1ccc(NC2=NCCCS2)cc1	?	?	4.26µM*	20.1%	8.7%	?
CCn1cc(C(=O)OCC(=O)Nc2cc(OC)cc(OC)c2)c(=O)c2ccc(C)nc21	.	.	0.2%	10.6%	.	.
